Experiment [1] addresses Bromodomain-containing protein 4 (Homo sapiens) (UniProt O60885). As to conditions: Compound concentration 10.0 uM, Protein concentration 2.0 uM.
Experiment [2] deals with T1, Transcription intermediary factor 1-alpha (Homo sapiens) (UniProt O15164).
T1 sequence (whole entry): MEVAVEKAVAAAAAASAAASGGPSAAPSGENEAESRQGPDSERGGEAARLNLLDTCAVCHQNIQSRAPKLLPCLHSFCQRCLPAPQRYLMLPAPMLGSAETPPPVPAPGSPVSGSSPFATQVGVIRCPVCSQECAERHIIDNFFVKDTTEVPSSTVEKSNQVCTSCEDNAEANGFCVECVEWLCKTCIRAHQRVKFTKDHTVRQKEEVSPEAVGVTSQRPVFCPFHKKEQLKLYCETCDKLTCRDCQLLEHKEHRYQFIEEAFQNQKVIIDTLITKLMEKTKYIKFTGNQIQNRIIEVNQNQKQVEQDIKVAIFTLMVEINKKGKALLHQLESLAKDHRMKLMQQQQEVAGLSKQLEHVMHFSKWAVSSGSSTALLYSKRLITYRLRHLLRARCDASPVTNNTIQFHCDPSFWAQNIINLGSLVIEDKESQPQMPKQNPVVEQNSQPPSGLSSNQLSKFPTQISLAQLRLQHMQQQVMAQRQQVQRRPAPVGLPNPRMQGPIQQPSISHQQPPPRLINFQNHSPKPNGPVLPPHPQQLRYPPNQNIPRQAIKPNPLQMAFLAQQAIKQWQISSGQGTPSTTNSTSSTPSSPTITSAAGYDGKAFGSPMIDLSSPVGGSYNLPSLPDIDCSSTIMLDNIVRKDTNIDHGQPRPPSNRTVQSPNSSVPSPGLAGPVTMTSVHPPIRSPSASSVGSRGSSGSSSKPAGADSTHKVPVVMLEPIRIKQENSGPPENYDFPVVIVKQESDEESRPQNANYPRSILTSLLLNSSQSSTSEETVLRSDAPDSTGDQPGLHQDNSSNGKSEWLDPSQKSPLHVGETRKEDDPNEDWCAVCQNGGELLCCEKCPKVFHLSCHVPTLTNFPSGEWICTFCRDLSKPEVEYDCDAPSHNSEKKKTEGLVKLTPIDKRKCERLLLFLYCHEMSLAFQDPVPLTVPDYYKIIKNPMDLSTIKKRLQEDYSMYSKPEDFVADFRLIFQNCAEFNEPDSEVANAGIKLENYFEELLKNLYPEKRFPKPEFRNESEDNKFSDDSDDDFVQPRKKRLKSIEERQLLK
As to conditions: Compound concentration 10.0 uM, Protein concentration 2.0 uM.

The structures appear in SMILES notation. Several values for one entry are separate records, joined by “and”; a condition that tells them apart may be missing. Equal values may be shown once.

Usually ΔTm stands for the change in melting temperature against a reference sample. For the molecule `COc1cc2c(cc1NS(=O)(=O)c1ccc(Br)cc1C)n(C)c(=O)n2C`, the ΔTm in experiment [1] is 1.42 °C and 2.26 °C; in experiment [2], 2.87 °C.

Source of the values: ChEMBL document CHEMBL4649982, “Selective targeting of Bromodomains of the Bromodomain-PHD Fingers family impairs osteoclast differentiation” (ACS Chem Biol, 2017).
